# Experimental data reported in PubChem BioAssay (NCATS).
# Inconclusive results are not listed. A call without a number means that no potency is given here. A number with no mark means an inactive call. Calls of active or inactive are those of the source. Calls follow the shape of the dose curve; as a rule, active = well fitted curve in the direction sought with a large enough effect; inconclusive = small, poorly fitted or top-dose-only effect, or another doubt; inactive = no such curve, though single readings can be large; an effect the other way counts as inactive or inconclusive.
# Tests used:
# [1] = biological target: Rap guanine nucleotide exchange factor 3 (Homo sapiens) (UniProt O95398); assay: Confirmatory qHTS for agonist of cAMP-regulated guanine nucleotide exchange factor 3 (EPAC1) (AID 1645881);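 also: EPAC1 catalysed release of BODIPY-GDP from Rap1B seen as fluorescence loss; nearly all actives have a fitted effect of over 75% in size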
# [2] = biological target: Rap guanine nucleotide exchange factor 4 (Homo sapiens) (UniProt Q8WZA2); assay: Confirmatory qHTS for agonist of cAMP-regulated guanine nucleotide exchange factor 4 (EPAC2) (AID 1645884);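 also: nucleotide exchange releases bodipy-GDP from Rap1 and this lowers its fluorescence; nearly all actives have a fitted effect of over 65% in size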
# [3] = biological target: Rap guanine nucleotide exchange factor 4 (Homo sapiens) (UniProt Q8WZA2); assay: Confirmatory qHTS for antagonist of cAMP-regulated guanine nucleotide exchange factor 4 (EPAC2) (AID 1645885); also: nearly all actives have a fitted effect of over 25% in size; also: potency is read from the fitted curve at half-maximal effect
# [4] = biological target: Rap guanine nucleotide exchange factor 3 (Homo sapiens) (UniProt O95398); assay: Counterscreen qHTS for antagonist of cAMP-regulated guanine nucleotide exchange factor 3 (EPAC1) (AID 1645888);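 also: fluorescence loss as bound BODIPY-GDP is released from Rap1B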
# Outline: (§1)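 Rap1B–BODIPY-GDP (250 nM) with 50 uM GDP; compounds pin-transferred to 9.74 nM–152 uM final (activator) or from 7.32 nM upwards (inhibitor). Fluorescence Ex/Em 480/540 nm read at 5 and 30 min, then after adding cAMP or buffer, at room temperature.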
# [5] = biological target: Rap guanine nucleotide exchange factor 3 (Homo sapiens) (UniProt O95398); assay: Counterscreen qHTS for agonist of cAMP-regulated guanine nucleotide exchange factor 3 (EPAC1) (AID 1645889); also: nearly all actives have a fitted effect of over 40% in size
# Outline: as §1
# Chain of Rap guanine nucleotide exchange factor 3 (Homo sapiens) (O95398 whole entry, looked up): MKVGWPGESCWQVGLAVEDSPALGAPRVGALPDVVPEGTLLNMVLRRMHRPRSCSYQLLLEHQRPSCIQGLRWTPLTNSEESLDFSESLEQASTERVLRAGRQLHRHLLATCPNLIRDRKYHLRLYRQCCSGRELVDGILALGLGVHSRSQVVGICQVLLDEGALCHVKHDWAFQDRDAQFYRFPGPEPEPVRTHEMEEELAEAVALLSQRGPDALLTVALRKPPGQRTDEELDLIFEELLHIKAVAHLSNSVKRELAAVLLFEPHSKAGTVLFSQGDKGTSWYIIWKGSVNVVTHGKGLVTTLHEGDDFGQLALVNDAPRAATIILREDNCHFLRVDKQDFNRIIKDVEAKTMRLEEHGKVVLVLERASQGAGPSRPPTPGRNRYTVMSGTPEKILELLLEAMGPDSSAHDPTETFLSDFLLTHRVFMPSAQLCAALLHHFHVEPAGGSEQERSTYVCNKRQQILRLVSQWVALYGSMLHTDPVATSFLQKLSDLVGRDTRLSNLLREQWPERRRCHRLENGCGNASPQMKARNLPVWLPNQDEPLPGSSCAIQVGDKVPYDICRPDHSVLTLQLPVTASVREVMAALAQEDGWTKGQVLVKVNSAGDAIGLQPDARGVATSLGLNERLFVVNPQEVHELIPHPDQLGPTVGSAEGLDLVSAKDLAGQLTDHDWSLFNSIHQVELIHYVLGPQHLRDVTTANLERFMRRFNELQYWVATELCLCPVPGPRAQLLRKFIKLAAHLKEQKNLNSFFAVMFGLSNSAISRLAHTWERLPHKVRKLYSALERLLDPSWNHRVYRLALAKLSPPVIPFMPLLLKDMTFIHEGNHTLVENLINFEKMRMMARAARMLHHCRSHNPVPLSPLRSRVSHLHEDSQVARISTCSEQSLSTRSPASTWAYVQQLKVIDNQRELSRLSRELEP
# Chain of Rap guanine nucleotide exchange factor 4 (Homo sapiens) (Q8WZA2 whole entry, looked up): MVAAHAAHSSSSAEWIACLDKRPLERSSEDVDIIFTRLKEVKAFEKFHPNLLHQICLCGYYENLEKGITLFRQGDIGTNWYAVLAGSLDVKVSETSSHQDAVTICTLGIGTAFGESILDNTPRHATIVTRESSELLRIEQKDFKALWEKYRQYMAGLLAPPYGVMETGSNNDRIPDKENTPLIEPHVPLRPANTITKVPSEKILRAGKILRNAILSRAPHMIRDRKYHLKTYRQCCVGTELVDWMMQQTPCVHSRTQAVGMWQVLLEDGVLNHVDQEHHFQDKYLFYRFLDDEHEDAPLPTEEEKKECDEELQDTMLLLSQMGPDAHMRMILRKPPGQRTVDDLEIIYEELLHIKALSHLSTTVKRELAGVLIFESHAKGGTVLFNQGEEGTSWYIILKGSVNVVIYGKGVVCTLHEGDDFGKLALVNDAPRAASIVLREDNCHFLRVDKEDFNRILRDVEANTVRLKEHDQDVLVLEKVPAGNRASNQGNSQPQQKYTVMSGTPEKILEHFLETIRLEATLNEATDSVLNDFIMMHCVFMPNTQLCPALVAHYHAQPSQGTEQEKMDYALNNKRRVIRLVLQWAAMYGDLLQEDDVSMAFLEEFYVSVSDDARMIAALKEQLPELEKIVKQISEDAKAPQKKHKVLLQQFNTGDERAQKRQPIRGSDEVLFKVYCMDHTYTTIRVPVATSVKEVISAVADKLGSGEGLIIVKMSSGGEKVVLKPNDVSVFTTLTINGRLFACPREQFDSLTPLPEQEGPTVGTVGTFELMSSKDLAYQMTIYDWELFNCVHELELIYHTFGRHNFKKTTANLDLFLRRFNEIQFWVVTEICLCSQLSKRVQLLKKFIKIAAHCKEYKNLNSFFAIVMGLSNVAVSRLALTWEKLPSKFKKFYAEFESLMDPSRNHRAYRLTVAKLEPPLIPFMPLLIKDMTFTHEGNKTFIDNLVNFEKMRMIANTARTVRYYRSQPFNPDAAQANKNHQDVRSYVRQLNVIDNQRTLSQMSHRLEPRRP
smiles,measurement,setting,value
COc1ccc(OC)c(NC(=O)CSc2nc(O)cc(=O)n2CC(C)C)c1,Potency,[1],inactive
same,Potency,[2],inactive
same,Potency,[3],inactive
same,Potency,[4],inactive
CN(C)C(CNC(=O)c1cc(-c2ccco2)nc2ccccc12)c1ccccc1 (stereo not given),Potency,[1],inactive
same,activation,[2],"5.95% [at 17.1 µM, percent relative to cAMP agonist control]"
same,Potency,[3],inactive
same,"activity change, negative = inhibition",[4],-8.2% [at 30.8 µM]
COc1ccc(C(=O)NC2(C(F)(F)F)NC(=O)N(CCCc3ccccc3)C2=O)c(OC)c1OC (stereo not given),Potency,[1],inactive
same,activation,[2],"12.9% [at 17.1 µM, percent relative to cAMP agonist control]"
same,Potency,[3],inactive
same,"activity change, negative = inhibition",[4],-10.8% [at 30.8 µM]
Cc1ccc(C(=O)N2CCc3cc(CNC(=O)CSc4ccccc4)ccc32)cc1,Potency,[1],inactive
same,Potency,[2],inactive
same,Potency,[3],inactive
same,Potency,[4],inactive
CC(NC(=O)/C(C#N)=C/c1ccc([N+](=O)[O-])o1)c1ccccc1 (stereo not given),Potency,[1],inactive
same,activation,[2],"5.83% [at 17.1 µM, percent relative to cAMP agonist control]"
same,Potency,[3],inactive
same,"activity change, negative = inhibition",[4],20.7% [at 30.8 µM]
O=C1Cc2ccccc2C(=O)N1CCc1ccccc1,Potency,[1],inactive
same,Potency,[2],inactive
same,Potency,[3],inactive
same,Potency,[4],inactive
CCC(CO)n1c(SCc2cc([N+](=O)[O-])cc3c2OCOC3)nc2ccccc2c1=O (stereo not given),Potency,[1],inactive
same,activation,[2],"10.3% [at 17.1 µM, percent relative to cAMP agonist control]"
same,Potency,[3],inactive
same,"activity change, negative = inhibition",[4],19.8% [at 30.8 µM]
Cc1ccc(OCC(=O)Nc2ccc(C)c(S(=O)(=O)N3CCCCCC3)c2)c([N+](=O)[O-])n1,Potency,[1],inactive
same,Potency,[2],inactive
same,Potency,[3],inactive
same,Potency,[4],inactive
CCOc1ccc(N2C(=O)C3Sc4[nH]c(=O)sc4C(/C=C/c4ccccc4)C3C2=O)cc1 (stereo not given),Potency,[1],inactive
same,activation,[2],"4.64% [at 17.1 µM, percent relative to cAMP agonist control]"
same,Potency,[3],inactive
same,"activity change, negative = inhibition",[4],18.3% [at 30.8 µM]
COc1ccc(CCNC(=O)CS(=O)(=O)Cc2nc(-c3ccc(C)cc3)oc2C)cc1OC,Potency,[1],inactive
same,activation,[2],"2.98% [at 17.1 µM, percent relative to cAMP agonist control]"
same,Potency,[3],inactive
same,"activity change, negative = inhibition",[4],-2.91% [at 30.8 µM]
CC1CC(C)CN(C(=O)c2ccc3c(c2)N(Cc2ccccc2)CCS3)C1 (stereo not given),Potency,[1],inactive
same,activation,[2],"14.1% [at 17.1 µM, percent relative to cAMP agonist control]"
same,Potency,[3],inactive
same,"activity change, negative = inhibition",[4],1.99% [at 30.8 µM]
CCC(=O)NC(c1ccc(OC)cc1)c1c(O)ccc2ccccc12 (stereo not given),Potency,[1],inactive
same,Potency,[2],inactive
same,Potency,[3],inactive
same,Potency,[4],inactive
Cc1ccc(O)c(-c2n[nH]c3c2C(c2ccccc2F)N(Cc2ccco2)C3=O)c1 (stereo not given),Potency,[1],inactive
same,Potency,[2],inactive
same,Potency,[3],inactive
same,Potency,[4],inactive
Cc1cccn2c(=O)c3cc(C#N)c(=NC(=O)c4ccccc4)n(Cc4ccco4)c3nc12,Potency,[1],inactive
same,activation,[2],"11% [at 17.1 µM, percent relative to cAMP agonist control]"
same,Potency,[3],inactive
same,"activity change, negative = inhibition",[4],15.9% [at 30.8 µM]
COc1ccc(/C=N/NC(=O)c2[nH]c3ccc(Br)cc3c2-c2ccccc2)c(C(=O)O)c1OC,Potency,[1],inactive
same,activation,[2],"2.8% [at 17.1 µM, percent relative to cAMP agonist control]"
same,Potency,[3],inactive
same,"activity change, negative = inhibition",[4],0.744% [at 30.8 µM]
O=C(COc1ccc(Cl)cc1)NC1=NN(c2ccccc2)C(=O)C1,Potency,[1],inactive
same,Potency,[2],inactive
same,Potency,[3],inactive
same,Potency,[4],inactive
COc1ccc2ccc(C(C)(C(C)=O)C(=O)OC(C)C)cc2c1 (stereo not given),Potency,[1],inactive
same,activation,[2],"5.56% [at 17.1 µM, percent relative to cAMP agonist control]"
same,Potency,[3],inactive
same,"activity change, negative = inhibition",[4],-29.5% [at 30.8 µM]
Cc1ccc(-c2nc(-c3cc4cccc(OCc5ccc(F)cc5)c4oc3=O)no2)cc1,Potency,[1],inactive
same,Potency,[2],inactive
same,Potency,[3],inactive
same,Potency,[4],inactive
Cc1cc(/C=C2\C(=N)N3N=C(c4ccco4)SC3=NC2=O)c(C)n1Cc1ccccc1,Potency,[1],inactive
same,Potency,[2],inactive
same,Potency,[3],inactive
same,Potency,[4],inactive
CCOC(=O)c1c(C)oc2nc(C)nc(N(C)Cc3ccccc3)c12,Potency,[1],inactive
same,Potency,[2],inactive
same,outcome,[3],inactive [at 12.7 µM]
same,Potency,[4],inactive
Cc1cc(C)c(S(=O)(=O)/N=C2\C=C(Nc3ccc(C(=O)O)cc3)C(=O)c3ccccc32)c(C)c1,Potency,[1],inactive
same,Potency,[2],inactive
same,Potency,[3],inactive
same,Potency,[4],inactive
Cc1ccc(N(Cc2cccs2)C(=O)c2ccc(Br)o2)cc1,Potency,[1],inactive
same,Potency,[2],inactive
same,Potency,[3],inactive
same,Potency,[4],inactive
Cc1ccccc1C(=O)Nc1cccc(C(=O)N/N=C/c2cc(Cl)cc([N+](=O)[O-])c2O)c1,Potency,[1],inactive
same,Potency,[2],inactive
same,Potency,[3],inactive
same,Potency,[4],inactive
O=C(Nc1cccc(F)c1)c1ccc(-c2cccnc2)c2ccoc12,Potency,[1],inactive
same,Potency,[2],inactive
same,Potency,[3],inactive
same,Potency,[4],inactive
O=C(c1ccc(Br)cc1)C(CN1CCOCC1)c1ccccc1 (stereo not given),Potency,[1],inactive
same,activation,[2],"8.74% [at 17.1 µM, percent relative to cAMP agonist control]"
same,Potency,[3],inactive
same,"activity change, negative = inhibition",[4],16% [at 30.8 µM]
CC(C)(C)C1CCc2c(sc3nc(SCC(=O)O)nc(N)c23)C1 (stereo not given),Potency,[1],inactive
same,activation,[2],"8.5% [at 17.1 µM, percent relative to cAMP agonist control]"
same,Potency,[3],inactive
same,"activity change, negative = inhibition",[4],-1.53% [at 30.8 µM]
CCn1c(SCC(=O)N/N=C/C=C/c2ccco2)nnc1-c1ccccc1,Potency,[1],inactive
same,Potency,[2],inactive
same,Potency,[3],inactive
same,Potency,[4],inactive
COc1ccc(-c2cc(C(F)(F)F)c3c(n2)sc2c(O)cc(=O)[nH]c23)c(OC)c1,Potency,[1],inactive
same,Potency,[2],inactive
same,Potency,[3],inactive
same,Potency,[4],inactive
CC(=O)N1N=C(c2ccc(Cl)cc2)CC1c1ccc([N+](=O)[O-])cc1 (stereo not given),Potency,[1],inactive
same,activation,[2],"7.36% [at 17.1 µM, percent relative to cAMP agonist control]"
same,Potency,[3],inactive
same,"activity change, negative = inhibition",[4],2.9% [at 30.8 µM]
Cc1nnc(SCC(=O)NCc2ccccc2F)c2nn(-c3ccc(Cl)cc3)c(C)c12,Potency,[1],inactive
same,Potency,[2],inactive
same,Potency,[3],inactive
same,Potency,[4],inactive
COCCNc1nc2cc(-c3ccsc3)sc2c(=O)n1C,Potency,[1],inactive
same,Potency,[2],inactive
same,Potency,[3],inactive
same,Potency,[4],inactive
COc1ccccc1C(C(=O)c1ccccc1)c1ccc(O)cc1 (stereo not given),Potency,[1],inactive
same,activation,[2],"3.15% [at 17.1 µM, percent relative to cAMP agonist control]"
same,Potency,[3],inactive
same,"activity change, negative = inhibition",[4],-22.7% [at 30.8 µM]
CCCCN1CC(c2nc3ccccc3n2CCCCOc2cc(C)ccc2C)CC1=O (stereo not given),Potency,[1],inactive
same,Potency,[2],inactive
same,Potency,[3],inactive
same,Potency,[4],inactive
Cc1noc(NS(=O)(=O)c2ccc(N/C=C\C(=O)c3cccc4ccccc34)cc2)c1C,Potency,[1],inactive
same,Potency,[2],inactive
same,Potency,[3],inactive
same,Potency,[4],inactive
Cc1ccc(OCC(=O)Nc2ccc(Cl)c(-c3nc4ccccc4[nH]3)c2)cc1C,Potency,[1],inactive
same,Potency,[2],inactive
same,outcome,[3],inactive [at 12.7 µM]
same,Potency,[4],inactive
CCC(C)Cn1c(O)cc2nn(-c3nc4ccccc4s3)c(=O)c-2c1C (stereo not given),Potency,[1],inactive
same,activation,[2],"-0.693% [at 17.1 µM, percent relative to cAMP agonist control]"
same,Potency,[3],inactive
same,"activity change, negative = inhibition",[4],-16.7% [at 30.8 µM]
CCc1nc2c(OCc3ccc(C(=O)OC)cc3)cccn2c1N(C)C(=O)c1ccc(C)cc1,Potency,[1],inactive
same,Potency,[2],inactive
same,Potency,[3],inactive
same,Potency,[4],inactive
Cc1cccc([C@H]2[C@@H]3C=CCC[C@@H]3C(=O)N2Cc2ccccc2)c1,Potency,[1],inactive
same,Potency,[2],inactive
same,Potency,[3],42.6 µM (active)
same,Potency,[4],inactive
CC(NC(=O)COc1ccccc1-c1ccccc1)c1ccccc1 (stereo not given),Potency,[1],inactive
same,Potency,[2],inactive
same,Potency,[3],inactive
same,Potency,[4],inactive
same,Potency,[5],inactive
O=c1cc(-c2ccccc2)[nH]n1-c1nc2ccccc2s1,Potency,[1],inactive
same,activation,[2],"11.1% [at 17.1 µM, percent relative to cAMP agonist control]"
same,Potency,[3],inactive
same,"activity change, negative = inhibition",[4],2.08% [at 30.8 µM]
COc1ccccc1-n1c(C)c(C(=O)O)c2cc(OC)c3ccccc3c21,Potency,[1],inactive
same,Potency,[2],inactive
same,Potency,[3],47.8 µM (active)
same,Potency,[4],inactive
CCCc1nc2c(Cl)cc(C(F)(F)F)cn2c1Cc1ccc(OC)cc1C,Potency,[1],inactive
same,activation,[2],"5.33% [at 17.1 µM, percent relative to cAMP agonist control]"
same,Potency,[3],inactive
same,"activity change, negative = inhibition",[4],-8.15% [at 30.8 µM]
same,activation,[5],14.3% [at 30.8 µM]
O=[N+]([O-])c1cc(Br)ccc1NS(=O)(=O)c1ccccc1,Potency,[1],inactive
same,activation,[2],"-2.03% [at 17.1 µM, percent relative to cAMP agonist control]"
same,Potency,[3],inactive
same,"activity change, negative = inhibition",[4],-16.7% [at 30.8 µM]
NC(=O)C1CCN(C(=O)c2ccc3c(=O)n(Cc4cccc(Br)c4)c(=S)[nH]c3c2)CC1,Potency,[1],inactive
same,activation,[2],"7.22% [at 17.1 µM, percent relative to cAMP agonist control]"
same,Potency,[3],inactive
same,"activity change, negative = inhibition",[4],-4.35% [at 30.8 µM]
CCN(CC)CC#CC(OC)(c1ccccc1)c1ccccc1,Potency,[1],inactive
same,Potency,[2],inactive
same,Potency,[3],inactive
same,Potency,[4],inactive
COc1ccc(O)c(/C=N/NC(=O)c2ccc(N3CCCC3=O)cc2)c1,Potency,[1],inactive
same,Potency,[2],inactive
same,Potency,[3],inactive
same,Potency,[4],inactive
same,Potency,[5],inactive
O=C(COC(=O)C1(c2ccc(Cl)cc2)CCCC1)NCc1ccco1,Potency,[1],inactive
same,Potency,[2],inactive
same,Potency,[3],75.7 µM (active)
same,Potency,[4],inactive
Cc1csc(NC(=O)CSc2sc3c(O)cc(=O)[nH]c3c2C#N)n1,Potency,[1],inactive
same,Potency,[2],inactive
same,Potency,[3],inactive
same,Potency,[4],inactive
Oc1ccc2ccccc2c1C=Nc1ccc(Cl)cn1,Potency,[1],inactive
same,Potency,[2],inactive
same,Potency,[3],inactive
same,Potency,[4],inactive
same,Potency,[5],inactive
